# Experimental data reported in PubChem BioAssay (NCATS).
# Records with an inconclusive call do not appear. A call without a number means that no potency is given here. Active and inactive are the calls of the source. Calls come from the whole dose curve; as a rule, active = well fitted curve in the direction sought with a large enough effect; inconclusive = small, poorly fitted or top-dose-only effect, or another doubt; inactive = no such curve, though single readings can be large; an effect the other way counts as inactive or inconclusive.
# System: not listed separately
# Test: qHTS to identify inhibitors of the type 1 interferon - major histocompatibility complex class I in skeletal muscle: primary screen against the NCATS Mechanism Interrogation Plate v5.0 (MIPE) Libary (AID 1347411); note: nearly all actives have a fitted effect of over 65% in size; note: potency is the fitted concentration of half-maximal effect
# Settings: iHSKM cells + IFN-b, HiBiT-tagged MHC-I luminescence, 24 h; series mostly up to 45.8 µM
# Summary of the method: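 Luminescence from HiBiT-tagged endogenous HLA-B*08:01 served as the MHC class I read-out. CRISPR-engineered C25cl48 human myoblasts received 4.0 ng/ml IFN-beta plus compound for 24 hrs, with an 11-point, 1:3 series topping at 46 uM final.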
row,SMILES,Potency
1,CN(C)c1ccc(C2Nc3ccc4ccccc4c3C3=C2C(=O)CC(C)(C)C3)cc1Br (stereo not given),inactive
2,CCN(c1ccccc1)c1cc(NC)[n+](C)c(C)n1,inactive
3,Cc1cnc(Nc2ccc(OCCN3CCCC3)cc2)nc1Nc1cccc(S(=O)(=O)NC(C)(C)C)c1,5.23 µM (active)
4,O=c1[nH]c(-c2ccc(C(F)(F)F)cc2)nc2c1CSCC2,inactive
5,CS(=O)(=O)c1ccc(C(=O)Nc2ccc(Cl)c(-c3ccccn3)c2)c(Cl)c1,inactive
6,NC(=O)c1ccc(I)c([N+](=O)[O-])c1,inactive
7,CC(C)(N)C(=O)N[C@H](COCc1ccccc1)C(=O)N1CCC2(CC1)CN(S(C)(=O)=O)c1ccccc12,inactive
8,CCCn1c(=O)c2[nH]c(C34CC5CC3C[C@@H](C5)C4)nc2n(CCC)c1=O,inactive
9,CC[C@H](Nc1ncnc2nc[nH]c12)c1nc2cccc(F)c2c(=O)n1-c1ccccc1,inactive
10,CN(C)C(=O)c1ccc(S(=O)(=O)c2ccc(NC(=O)[C@@](C)(O)C(F)(F)F)c(Cl)c2)cc1,inactive
11,Cc1n[nH]c(C)c1Cc1sc2c(c1C(=O)N1C[C@H](O)CO1)c(=O)n(C)c(=O)n2CC(C)C,inactive
12,CC[C@@H](C)[C@H](NC(=O)[C@H](CC1CCCCC1)NC(=O)c1ccno1)C(=O)N1CCC2(CCc3ccccc32)CC1,inactive
13,Cc1cc(-c2ccc(CC(=O)Nc3ccc(-c4cccnc4)cc3)cc2)ccn1,inactive
14,Fc1ccc(Cl)cc1-c1nc(Nc2ccncc2)c2nccnc2n1,inactive
15,CCC(C)n1ncn(-c2ccc(N3CCN(c4ccc(OC[C@H]5CO[C@](Cn6cncn6)(c6ccc(Cl)cc6Cl)O5)cc4)CC3)cc2)c1=O (stereo not given in full),inactive
16,COc1ccc(CCN2CCN(CCCc3ccccc3)CC2)cc1OC,inactive
17,Cc1ccnc(NS(=O)(=O)c2ccc(NC(=O)Nc3ccc(S(=O)(=O)Nc4nccc(C)n4)cc3)cc2)n1,inactive
18,COc1c(Cl)cc2c([nH]c3cnccc32)c1NC(=O)c1cccnc1C,26.2 µM (active)
19,Cc1cccc(-c2nn(C(=S)Nc3ccccc3)cc2-c2ccnc3ccccc23)n1,inactive
20,NC(=O)c1ccc(-c2nc(-c3ccc4c(c3)OCO4)c(-c3ccccn3)[nH]2)cc1,inactive
21,S=C(NCc1ccc2c(c1)OCO2)N1CCN(c2ncnc3c2oc2ccccc23)CC1,inactive
22,O=C(Nc1ccc(F)c(C(F)(F)F)c1)Nc1nnc(-c2ccncc2)s1,inactive

# Target: Protein phosphatase 1D (Homo sapiens) (UniProt O15297)
# Test: Rhodamine-PBP qHTS Assay for Modulators of WT P53-Induced Phosphatase 1 (WIP1) (AID 1347425)
# Settings: recombinant WIP1, Rhodamine-PBP phosphate fluorescence, real-time; series mostly up to 57.5 µM
# Summary of the method: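 5 nM WIP1 + 10 uM Rh-PBP, 50 mM Tris pH 7.5, 30 mM MgCl2, 1 mM TCEP, 0.1 mM EGTA, BSA; cpds pinned, 1 hr RT; + 10 uM phosphopeptide; fluorescence 1-min reads x 11 min; delta = f1 - f0.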
# Sequence of Protein phosphatase 1D (Homo sapiens) (O15297 whole entry, looked up): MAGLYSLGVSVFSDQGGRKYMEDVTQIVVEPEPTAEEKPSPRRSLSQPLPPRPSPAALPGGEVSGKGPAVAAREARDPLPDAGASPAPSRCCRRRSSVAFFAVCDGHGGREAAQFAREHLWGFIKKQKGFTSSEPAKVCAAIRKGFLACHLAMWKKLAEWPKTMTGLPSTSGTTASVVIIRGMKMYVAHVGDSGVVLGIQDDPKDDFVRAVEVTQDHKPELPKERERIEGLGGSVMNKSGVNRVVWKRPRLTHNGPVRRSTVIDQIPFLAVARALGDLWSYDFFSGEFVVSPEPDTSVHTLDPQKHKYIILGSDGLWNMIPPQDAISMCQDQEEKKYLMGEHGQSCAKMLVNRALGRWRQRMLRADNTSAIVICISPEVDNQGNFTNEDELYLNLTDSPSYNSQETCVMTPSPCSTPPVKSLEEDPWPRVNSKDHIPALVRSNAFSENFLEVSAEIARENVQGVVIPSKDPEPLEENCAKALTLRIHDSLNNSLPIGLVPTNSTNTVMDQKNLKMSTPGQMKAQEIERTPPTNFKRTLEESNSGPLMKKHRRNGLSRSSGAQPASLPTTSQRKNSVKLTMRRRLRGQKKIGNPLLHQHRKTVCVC
row,SMILES,outcome
1,Cc1ccc(-n2nc(C(C)(C)C)cc2NC(=O)Nc2ccc(OCCN3CCOCC3)c3ccccc23)cc1,inactive
2,CNC(=O)c1ccccc1Sc1ccc2c(/C=C/c3ccccn3)n[nH]c2c1,inactive
3,CCC(C)n1ncn(-c2ccc(N3CCN(c4ccc(OC[C@H]5CO[C@](Cn6cncn6)(c6ccc(Cl)cc6Cl)O5)cc4)CC3)cc2)c1=O (stereo not given in full),inactive
